# NIH3T3 tox = Cytotoxic Profiling in NIH 3T3 Cell Line of Diverse Libraries Using Quantitative High-Throughput Screening. NIH 3T3 viability, CellTiter-Glo ATP luminescence, 48-72 h. Potency, µM (titrated, usually from 96.7 µM), inactives show at the top dose activity change, negative = cytotoxicity, usual class: inhibitors. hit rate 4.3% among 94,000. AID 1345082, 2018; note: % is set by controls: 0 for no effect and ±100 for the full control effect; nearly all actives have a fitted effect of over 55% in size
#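 Cytotoxicity was measured by CellTiter-Glo ATP luminescence after 48 or 72 h compound exposure at 37 °C. Mouse NIH 3T3 fibroblasts were seeded at 400 cells/well and dosed by 23 nL pin transfer.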
# HEK293 tox = Cytotoxic Profiling in HEK 293 Cell Line of Diverse Libraries Using Quantitative High-Throughput Screening. HEK 293 viability, ATP luminescence (CellTiter-Glo), 48-72 h. Potency, µM (series often up to 115 µM), inactives show at the highest dose activity change, negative = cytotoxicity, usual class: inhibitors. hit rate 6.6% among 94,000. AID 1345083, 2018; note: % is set by controls: 0 for no effect and ±100 for the full control effect; nearly all actives have a fitted effect of over 60% in size
#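 Pintool-delivered compounds were incubated with HEK 293 cells (250 cells/well) at 37 degree Celsius for 48 or 72 hr. ATP-dependent luminescence (CellTiter-Glo) then reported remaining viable cells.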
# FLuc inh = Firefly luciferase inhibition profiling of diverse chemical library using quantitative high-throughput screening; Luciferin 4-monooxygenase (Photinus pyralis), P08659; purified P. pyralis luciferase, luminescence, biochemical; Potency, µM (highest dose often 115 µM), most hits filed as inhibitors; hit rate 2.5% among 76,000; note: % is set by controls: 0 for no effect and ±100 for the full control effect; nearly all actives have a fitted effect of over 65% in size
# Target sequence (P08659 whole entry, looked up): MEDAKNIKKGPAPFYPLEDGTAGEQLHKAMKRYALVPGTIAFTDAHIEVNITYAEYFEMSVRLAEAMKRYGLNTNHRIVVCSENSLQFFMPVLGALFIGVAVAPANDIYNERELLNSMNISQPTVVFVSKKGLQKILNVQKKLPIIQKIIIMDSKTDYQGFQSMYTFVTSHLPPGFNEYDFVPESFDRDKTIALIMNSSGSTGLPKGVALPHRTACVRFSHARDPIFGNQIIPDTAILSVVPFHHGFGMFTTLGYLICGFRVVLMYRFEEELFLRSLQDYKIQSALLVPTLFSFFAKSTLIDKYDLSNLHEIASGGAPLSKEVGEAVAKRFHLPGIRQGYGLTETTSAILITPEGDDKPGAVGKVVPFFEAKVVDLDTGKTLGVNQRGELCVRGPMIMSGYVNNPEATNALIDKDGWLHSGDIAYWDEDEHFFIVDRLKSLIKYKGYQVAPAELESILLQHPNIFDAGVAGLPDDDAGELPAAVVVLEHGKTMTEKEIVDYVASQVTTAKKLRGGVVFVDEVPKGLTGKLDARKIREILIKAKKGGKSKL
#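 Luminescence read by CCD imager after adding enzyme (10nM final) to wells holding compound, titrated in qHTS. Substrates 10uM each D-luciferin and ATP; buffer 50mM Tris acetate pH 7.5, 10mM Mg acetate, Tween-20, BSA.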
# SNCA expr inh = Primary qHTS assay for inhibitors of alpha-synuclein gene (SNCA) expression. HEK-293 SNCA-luciferase knock-in, luminescence, 24 h. Potency, µM (top dose mostly 57.2 µM), without a hit: at the highest dose activity change, negative = inhibition, most hits filed as inhibitors. hit rate 0.17% among 140,000. AID 1671194, 2021;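 note: plate controls were DMSO cells for no effect and cell-free wells for full effect; nearly all actives have a fitted effect of over 45% in size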
# HEK293 viab = GF-AFC viability counterscreen for inhibitors of alpha-synuclein gene (SNCA) expression; HEK-293-SNCA-luc viability, GF-AFC fluorescence, 24 h; Potency, µM (titrated, usually from 57.1 µM), for inactives: top-dose activity change, negative = cytotoxicity, hits mostly cytotoxic; hit rate 0.12% among 150,000; AID 1671193, 2021;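 note: 0% = DMSO-treated cells and -100% = medium-only wells without cells; nearly all actives have a fitted effect of over 30% in size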
#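 Cytotoxicity counterscreen: after 24 h compound treatment of genome-edited SNCA-luciferase HEK-293 cells, live-cell protease substrate GF-AFC read by fluorescence after 30 min; activity scaled between DMSO (0%) and medium-only (-100%), curves Hill-fitted.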
# hNpr1 antagonist = Natriuretic polypeptide receptor (hNpr1) antagonism - Primary qHTS; HEK293 hNpr1 GloSensor cGMP, ANP-stimulated luminescence; hit rate 1.6% among 76,000; Potency, µM (doses to about 46.3 µM), without a hit: at the top dose activity change, negative = inhibition, usual class: inhibitors; calls by dose curve; note: % is set by controls: 0 for no effect and ±100 for the full control effect; nearly all actives have a fitted effect of over 60% in size
#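 Compound pre-incubated 30 min at room temperature on GloSensor-loaded HEK293 cells stably carrying hNpr1 and the pGS-40F cGMP biosensor. Stimulation uses hNppA at 0.1 nM final; luminescence is taken at baseline and 20 min post-agonist.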
# NPR1 antag cnf = Natriuretic polypeptide receptor (hNpr1) antagonism - Confirmation. HEK293 hNpr1 cGMP GloSensor luminescence, ANP-stimulated. shares compounds with hNpr1 antagonist. AID 1347044, 2019. Potency, µM (top dose mostly 57.6 µM), without a hit: at the top dose activity change, negative = inhibition, most hits filed as inhibitors. hit rate 76% among 1,400; calls by dose curve; note: nearly all actives have a fitted effect of over 70% in size
# Npr2 selectivity = Natriuretic polypeptide receptor (hNpr2) antagonism - Subtype selectivity assay; shares compounds with hNpr1 antagonist; hit rate 67% among 1,400; Potency, µM (titrated, usually from 57.6 µM), for the others: at the highest dose activity change, negative = inhibition, hits mostly inhibitors; HEK293 hNpr2 GloSensor cGMP luminescence, CNP-stimulated; calls by dose curve; note: nearly all actives have a fitted effect of over 70% in size
# FLuc inh counter = Natriuretic polypeptide receptor (hNpr1) antagonism - Confirmation firefly luciferase (FLuc) inhibition counterscreen; shares compounds with hNpr1 antagonist; purified FLuc enzyme, luminescence, Km substrate; Potency, µM (top dose mostly 57.6 µM), without a hit: at the highest dose activity change, negative = inhibition, usual class: inhibitors; hit rate 0.7% among 1,400; AID 1347047, 2019; note: 0% is about no effect
# GloSensor ctrl = Natriuretic polypeptide receptor (hNpr1) antagonism - Counterscreen GloSensor control cell line | shares compounds with hNpr1 antagonist | HEK293 GloSensor cGMP, SNP-stimulated, luminescence | AID 1347051, 2019 | hit rate 69% among 1,400 | Potency, µM (series often up to 57.6 µM), inactives show at the highest dose activity change, negative = inhibition, actives largely listed as inhibitors; calls by dose curve; note: % is set by controls: 0 for no effect and ±100 for the full control effect; nearly all actives have a fitted effect of over 70% in size
# * marks the source's active call; other numbers are inactive results; i = inactive; ? = inconclusive; . = no result shown; [ ] = remark or other dose. The list is not random: actives were taken first. Their share in the collection is about 7.2%. Unless noted, calls come from the whole dose curve; as a rule, active = well fitted curve in the direction sought with a large enough effect; inconclusive = small, poorly fitted or top-dose-only effect, or another doubt; inactive = no such curve, though single readings can be large; an effect the other way counts as inactive or inconclusive. Potency is the fitted concentration of half-maximal effect.
SMILES,NIH3T3 tox,HEK293 tox,FLuc inh,SNCA expr inh,HEK293 viab,hNpr1 antagonist,NPR1 antag cnf,Npr2 selectivity,FLuc inh counter,GloSensor ctrl
COCC(=O)N1CC(C(=O)NCc2cccc(F)c2)CC(c2ccc(F)c(C)c2)C1 (configuration not stated),-18%,?,i,-11%,6%,0%,.,.,.,.
COCCCN1CC2(CCN(CC(=O)N3CCNCC3)CC2)CC1=O,i,i,i,-5%,-3%,7%,.,.,.,.
Cc1nc(-c2ccccc2)n(Cc2cc(F)cc(F)c2)c(=O)c1CCO,?,?,i,11%,0%,-2%,.,.,.,.
COc1ccc(NC(=O)Cc2c[nH]c3ncc(-c4ccccc4)cc23)cn1,-27%[138 µM],?,i,0%[87.6 µM],-19%[87.6 µM],?,?,?,-1%[86.2 µM],-20%[86.2 µM]
COCCOC1CCN(C(=O)Nc2cccc(C)c2)CC1,i,8%,i,2%,12%[12.5 µM],3%,.,.,.,.
CCCN1CC(Oc2ccc(-c3noc(-c4cccnc4)n3)cc2)C1,?,?,i,37%,4%,-25%,.,.,.,.
COc1ccc(CCCNc2cc(C3CC(O)C3)ncn2)cc1 (configuration not stated),-27%,?,i,-25%,-8%,10µM*,19µM*,19µM*,-1%,14µM*
O=C(Nc1ccc(-c2cccc(F)c2)cc1)C1CCCN(C(=O)c2ccncc2)C1 (configuration not stated),?,14µM*,i,1%,-18%,7.1µM*,14µM*,15µM*,-15%,11µM*
CC1CCN(C(=O)c2ccccc2OCC2CCCN(Cc3ccncc3F)C2)CC1 (configuration not stated),-19%,?,i,6%,-20%,-16%,.,.,.,.
Fc1ccc(OC2CN(Cc3cccc4ccccc34)C2)cc1F,?,?,.,-11%,3%,.,.,.,.,.
COc1ccc(-n2nc(C)c([C@@H]3C=C[C@@H](NS(=O)(=O)c4cccs4)C3)c2C)cc1,?,?,i,?,?,?,?,?,-4%[86.2 µM],35µM*
O=C1CC2CCCC(C1)N2C(=O)c1ccc(C(F)(F)F)cc1,-27%[138 µM],-19%[172 µM],i,-15%[87.6 µM],3%[87.6 µM],3%[70.6 µM],.,.,.,.
COc1ccc(N2CCN(c3nc(C(=O)NCc4ccc(C)c(C)c4)cs3)CC2)cc1,?,13µM*,i,?,?,13µM*,9.7µM*,14µM*,3%,11µM*
CC(C)Cc1cn(CC2CCCN(C(=O)c3n[nH]c4c3CCCC4)C2)nn1 (configuration not stated),?,?,i,9%,?,14µM*,19µM*,17µM*,?,15µM*
CC1Oc2ccc(NC(=O)c3ccc(F)cc3)cc2CN(Cc2ccc3c(c2)OCO3)C1=O (configuration not stated),?,?,i,10%,9%,?,24µM*,?,1%,31µM*
COc1ccc(C(=O)NCCc2noc(-c3ccccc3)n2)cc1F,?,?,i,?,-3%,?,?,-17%,1%,7%
CN(C)c1ncc2c(n1)C(C)(C(=O)NCc1cccc(F)c1)CCC2 (configuration not stated),?,?,i,?,-2%[87.6 µM],-2%[70.6 µM],.,.,.,.
COc1ccc(CN2CCNc3cnc(Nc4ccccc4)cc3C2)cc1O,?,?,i,-24%[87.6 µM],-15%[87.6 µM],0%[70.6 µM],.,.,.,.
COc1ccc(NC(=O)c2c(C)nc3n2CCC(Nc2ccc(F)cc2)C3)cn1 (configuration not stated),?,-26%[172 µM],i,-6%[87.6 µM],5%[87.6 µM],8%[70.6 µM],.,.,.,.
O=Cc1ccccc1-c1cccc(O)c1,?,?,.,-27%[87.6 µM],-27%[87.6 µM],.,?,50µM*,?,?
O=C1NC(=NC2CCCCC2)C2(CCN(CC3CC3)CC2)N1c1cc(F)cc(F)c1,?,-11%,.,15%,2%,.,.,.,.,.
O=C(c1ccccc1F)N1CCC2(CC1)CCN(CCc1ccccc1)c1ccccc1O2,?,?,i,5%,8%,-3%,.,.,.,.
C[C@@H](c1ccccc1)N1C(=O)[C@@H]2CN(C(=O)c3ccco3)CCN2C1=O,-22%[174 µM],-12%[172 µM],i,-5%[87.6 µM],-3%[87.6 µM],3%[70.6 µM],.,.,.,.
COc1ccc(C(=O)N2CCC3(CC2)NC(=O)N(Cc2ccccc2)C3=O)cc1F,-20%,?,i,-3%,-1%,?,.,.,.,.
CC(C)c1cc(C(=O)NC2CCN(c3ncccc3C#N)CC2)n(C)n1,?,?,i,?,-18%,7.1µM*,8.6µM*,12µM*,1%,7.7µM*
O=C(CNC(=O)c1ccc(-c2cnc3ccccc3c2)cc1)NCc1ccc(F)cc1,-49%,?,.,13%,-11%,.,.,.,.,.
Cn1nc(C(=O)N2CCC(Oc3ccc(-c4noc(C5CC5)n4)cc3)C2)c2ccccc21 (configuration not stated),?,?,i,-13%,5%,?,.,.,.,.
CN1CCc2c([nH]c3ccccc23)C12CCN(C(=O)c1ccc3ccccc3n1)CC2,-17%,-29%,i,1%,2%[12.5 µM],2%,.,.,.,.
COc1cccc([S+](=O)([O-])N2CCC3(CC2)C(=O)Nc2ccccc23)c1,?,?,i,?,3%[87.6 µM],13µM*,20µM*,20µM*,2%[86.2 µM],16µM*

# Screens: PubChem BioAssay, National Center for Advancing Translational Sciences (NCATS)
